In PubChem BioAssay (Tox21):
Inconclusive results are not listed. Calls of active or inactive are those of the source. Unless noted, the call rests on the fitted dose curve.

Columns and labels:
[1] = molecular target: Gonadotropin-releasing hormone receptor (Homo sapiens) (UniProt P30968); assay: Human gonadotropin-releasing hormone receptor (GnRHR) small molecule agonists, calcium flux assay in GnRHR-HEK293 cells (AID 1920063); further: nearly all actives have a fitted effect of over 35% in size
Procedure, shortened: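 Tox21-format agonist screen using human GnRHR-expressing HEK293 cells and a fluorescent calcium dye; kinetic 3-min fluorescence reading after compound addition, 15-point concentration series run in triplicate.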

[2] = molecular target: KiSS-1 receptor (Homo sapiens) (UniProt Q969F8); assay: Human kisspeptin (KISS1R) small molecule agonists, calcium flux assay in KISS1R-HEK293 cells (AID 1920064; active means well fitted activation curve with a large enough effect in the repeat runs)
Procedure, shortened: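 Intracellular calcium mobilization in KISS1R-HEK293 cells was recorded by fluorescence (Ex/Em 480/540) for 3 min following compound addition to cells pre-loaded 1 h with calcium dye.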

[3] = G protein-coupled receptor (GPCR) small molecule agonists, calcium flux assay: HEK293 wild type cell line counter screen (AID 1920065); further: potency means the concentration at half of the fitted maximal effect
Procedure, shortened: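 In this agonist-mode screen, ATP is the positive control and DMSO the vehicle. Cells grow 18 h before a 1 h dye incubation at 37 C; signal is taken at Ex/Em 480/540 over 3 min.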

[4] = p53 small molecule agonists, cell-based qHTS assay with human liver microsomes (AID 1963577);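 further: p53 response element beta-lactamase reporter cells with liver microsomes plus NADPH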
Procedure, shortened: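 In this qHTS, p53 response-element beta-lactamase cells receive test compound together with a microsome/NADPH activating system (0.5 mg/mL final each) and are incubated 16 h at 37 C before LiveBLAzer fluorescence detection.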

[5] = p53 small molecule agonists, cell-based qHTS assay with rat liver microsomes (AID 1963578)
Procedure, shortened: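 Agonist mode in p53RE-bla reporter cells, with compounds co-incubated 16 h at 37 C alongside 0.5 mg/mL rat liver microsomes and 0.5 mg/mL NADPH (final), followed by a 2 h LiveBLAzer detection step.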

[6] = p53 small molecule agonists, cell-based qHTS assay with human liver microsomes: qHTS cell viability counter screen (AID 1963579); further: nearly all actives have a fitted effect of over 45% in size
Procedure, shortened: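 Metabolically activated exposure: compounds, human liver microsomes and NADPH (0.5 mg/mL final apiece) were added to p53RE-bla cells seeded 5 h earlier, left 16 h at 37 C, and then assessed for viability by CellTiter-Glo luminescence.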

[7] = p53 small molecule agonists, cell-based qHTS assay with rat liver microsomes: qHTS cell viability counter screen (AID 1963580); further: nearly all actives have a fitted effect of over 45% in size; further: potency means the concentration at half of the fitted maximal effect
Procedure, shortened: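 HCT-116 p53RE-bla, 4,000 cells/well, 5 h pre-incubation; cpd + rat liver microsomes 0.5 mg/mL + NADPH 0.5 mg/mL (final); 16 h, 37 C; CellTiter-Glo, 30 min RT; luminescence.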

[8] = p53 small molecule agonists, cell-based qHTS assay: qHTS cell viability counter screen (AID 1963581); further: nearly all actives have a fitted effect of over 45% in size
Procedure, shortened: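 Compounds are pinned onto HCT-116 p53RE-bla cells and left 16 h at 37 C. Following the reporter FRET read, ATP is quantified by CellTiter-Glo luminescence after 30 min at room temperature.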

[9] = molecular target: 5-hydroxytryptamine receptor 2A (Homo sapiens) (UniProt P28223); assay: 5-hydroxytryptamine receptor 2A (HTR2A) small molecule antagonists, cell-based qHTS assay (AID 1963586); further: nearly all actives have a fitted effect of over 45% in size
Procedure, shortened: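 Antagonist-mode intracellular calcium assay: DOI (4 nM) added after 5 min compound pre-incubation at room temperature to dye-loaded HTR2A-CHO cells. Fluorescence followed for 3 min, sampled every second.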

[10] = molecular target: 5-hydroxytryptamine receptor 2A (Homo sapiens) (UniProt P28223); assay: 5-hydroxytryptamine receptor 2A (HTR2A) small molecule agonists, cell-based qHTS assay (AID 1963587); further: nearly all actives have a fitted effect of over 30% in size; further: potency means the concentration at half of the fitted maximal effect
Procedure, shortened: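 Kinetic calcium-flux fluorescence (2 min, 1 sec intervals) after compound addition in agonist mode. HTR2A-CHO cells were cultured 18 h, then dye-loaded 1 h at 37 C.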

[11] = molecular target: Muscarinic acetylcholine receptor M1 (Homo sapiens) (UniProt P11229); assay: Cholinergic receptor muscarinic 1 (CHRM1) small molecule antagonists, cell-based qHTS assay (AID 1963588); further: nearly all actives have a fitted effect of over 40% in size
Procedure, shortened: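 CHRM1-CHO calcium-flux assay, antagonist mode. Cells were seeded 18 h, dye-loaded 1 h at 37 C and given compound for 5 min at RT, then acetylcholine was added at 50nM. FDSS fluorescence was read 3 min; 15 concentrations, three runs.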

[12] = molecular target: Muscarinic acetylcholine receptor M1 (Homo sapiens) (UniProt P11229); assay: Cholinergic receptor muscarinic 1 (CHRM1) small molecule agonists, cell-based qHTS assay (AID 1963589); further: nearly all actives have a fitted effect of over 35% in size
Procedure, shortened: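 Stable CHRM1-CHO cells (human receptor) were incubated 18 h, dye-loaded for 1 h at 37 C and exposed to test compounds for agonist activity, with calcium-dependent fluorescence followed kinetically.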

[13] = molecular target: Beta-2 adrenergic receptor (Homo sapiens) (UniProt P07550); assay: Adrenergic beta2 receptor (ADRB2) small molecule antagonists, cell-based qHTS assay (AID 1963592); further: series mostly up to about 92 µM; nearly all actives have a fitted effect of over 50% in size
Procedure, shortened: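 Cells (CHO, stable ADRB2 overexpression) incubated 18-20hr at 37C; compounds added from DMSO; agonist mix (1nM isoproterenol, 100uM IBMX, 25uM Ro-20-1724) added; 0.5hr RT; d2-cAMP and anti-cAMP-cryptate added; 1hr RT; 665/615 nm read.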

[14] = molecular target: D(2) dopamine receptor (Homo sapiens) (UniProt P14416); assay: Dopamine D2 receptor (DRD2) small molecule agonists, cell-based qHTS assay (AID 1963594); further: nearly all actives have a fitted effect of over 35% in size
Procedure, shortened: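 cAMP accumulation in DRD2-HEK293 cells measured by HTRF after 1 h detection; compounds added 10 min before NKH477 (200nM […]) forskolin-analogue stimulation, 30 min at room temperature, with Ro20-1724 present at 0.1 mM final.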

[15] = molecular target: D(2) dopamine receptor (Homo sapiens) (UniProt P14416); assay: Dopamine D2 receptor (DRD2) small molecule antagonists, cell-based qHTS assay (AID 1963595; active means well fitted inhibition curve with a large enough effect in the signal ratio in the repeat runs, with a control signal flat; the % refers to the signal ratio)
Procedure, shortened: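 HEK293 cells stably expressing DRD2 were preincubated with 0.1 mM Ro20-1724, then with compound for 10 min at room temperature. Cells were stimulated with 200 nM NKH477 plus 12 nM quinpirole for 30 min, and cAMP was read by HTRF.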

[16] = p53 small molecule agonists, cell-based qHTS assay (AID 1963582; active means well fitted activation curve with a large enough effect in the signal ratio in the repeat runs, not every such curve was filed as active; the % refers to the signal ratio)
Procedure, shortened: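 Agonist activity was scored from beta-lactamase FRET fluorescence in p53RE-bla cells treated 16 h at 37 C with compounds in DMSO, substrate incubation being 2 h at room temperature.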

[17] = cAMP Responsive Elements (CRE) small molecule agonists, cell-based qHTS assay (AID 1963590)
Procedure, shortened: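 FRET-based beta-lactamase readout (LiveBLAzer B/G, 2 h RT) quantified CRE activation in HEK 293T CRE-bla cells after 3 h treatment with DMSO-dissolved compounds.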

[18] = cAMP Responsive Elements (CRE) small molecule antagonists, cell-based qHTS assay (AID 1963591; active means well fitted inhibition curve with a large enough effect in the signal ratio in the repeat runs, not every such curve was filed as active; the % refers to the signal ratio)
Procedure, shortened: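 qHTS in CRE-bla HEK 293T cells: compound in DMSO, then 0.25 uM NKH477 (final), 3 h at 37 °C/5% CO2; beta-lactamase FRET read-out after 2 h substrate incubation.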

[19] = molecular target: Beta-2 adrenergic receptor (Homo sapiens) (UniProt P07550); assay: Adrenergic beta2 receptor (ADRB2) small molecule agonists, cell-based qHTS assay (AID 1963593);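 further: CHO cells stably overexpressing human ADRB2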
Procedure, shortened: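 CHO cells stably over-expressing ADRB2 were plated overnight at 37C, then dosed with compounds plus a stimulation mix containing 100uM IBMX and 25uM Ro-20-1724 for 0.5hr at room temperature. cAMP was measured by HTRF competition, 1hr.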
On the % scale 0 is the no-effect control and ±100 the full control effect.

Chain of D(2) dopamine receptor (Homo sapiens) (P14416 whole entry, looked up): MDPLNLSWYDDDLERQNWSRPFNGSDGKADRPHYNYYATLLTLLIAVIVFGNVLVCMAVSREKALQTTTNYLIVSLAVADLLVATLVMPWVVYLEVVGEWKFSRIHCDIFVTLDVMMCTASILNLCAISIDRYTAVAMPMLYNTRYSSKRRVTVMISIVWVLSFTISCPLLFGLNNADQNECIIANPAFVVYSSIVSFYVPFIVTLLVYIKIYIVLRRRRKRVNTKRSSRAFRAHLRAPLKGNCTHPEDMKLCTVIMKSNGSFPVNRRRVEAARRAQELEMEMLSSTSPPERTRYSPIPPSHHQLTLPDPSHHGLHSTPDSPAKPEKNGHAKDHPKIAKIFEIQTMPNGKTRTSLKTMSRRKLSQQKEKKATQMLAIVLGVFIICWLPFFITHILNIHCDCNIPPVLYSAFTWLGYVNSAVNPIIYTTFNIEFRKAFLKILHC
Chain of 5-hydroxytryptamine receptor 2A (Homo sapiens) (P28223 whole entry, looked up): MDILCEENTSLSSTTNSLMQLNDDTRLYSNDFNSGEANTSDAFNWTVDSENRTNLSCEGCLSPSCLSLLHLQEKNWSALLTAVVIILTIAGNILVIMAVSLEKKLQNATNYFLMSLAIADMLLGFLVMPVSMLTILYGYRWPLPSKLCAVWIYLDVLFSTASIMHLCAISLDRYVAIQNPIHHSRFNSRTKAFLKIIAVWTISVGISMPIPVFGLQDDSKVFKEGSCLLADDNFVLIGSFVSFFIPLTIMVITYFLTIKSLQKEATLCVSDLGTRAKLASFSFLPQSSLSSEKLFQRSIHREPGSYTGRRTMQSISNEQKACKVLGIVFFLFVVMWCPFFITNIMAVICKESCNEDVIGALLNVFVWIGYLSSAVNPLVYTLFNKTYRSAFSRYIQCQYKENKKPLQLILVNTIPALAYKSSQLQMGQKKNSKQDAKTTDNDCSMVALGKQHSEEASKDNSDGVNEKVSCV
Chain of Muscarinic acetylcholine receptor M1 (Homo sapiens) (P11229 whole entry, looked up): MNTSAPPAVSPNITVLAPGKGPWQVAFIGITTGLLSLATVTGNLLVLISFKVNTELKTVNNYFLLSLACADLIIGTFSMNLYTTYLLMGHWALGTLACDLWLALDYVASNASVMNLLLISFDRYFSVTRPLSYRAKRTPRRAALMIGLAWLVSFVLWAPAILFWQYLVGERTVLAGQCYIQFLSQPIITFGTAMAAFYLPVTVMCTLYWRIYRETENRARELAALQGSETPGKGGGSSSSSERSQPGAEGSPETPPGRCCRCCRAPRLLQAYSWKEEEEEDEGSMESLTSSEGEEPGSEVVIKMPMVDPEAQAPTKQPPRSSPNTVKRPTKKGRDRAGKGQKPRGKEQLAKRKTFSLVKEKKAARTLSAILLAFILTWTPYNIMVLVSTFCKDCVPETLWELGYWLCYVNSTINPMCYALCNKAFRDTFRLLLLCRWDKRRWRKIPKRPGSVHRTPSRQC
Chain of Gonadotropin-releasing hormone receptor (Homo sapiens) (P30968 whole entry, looked up): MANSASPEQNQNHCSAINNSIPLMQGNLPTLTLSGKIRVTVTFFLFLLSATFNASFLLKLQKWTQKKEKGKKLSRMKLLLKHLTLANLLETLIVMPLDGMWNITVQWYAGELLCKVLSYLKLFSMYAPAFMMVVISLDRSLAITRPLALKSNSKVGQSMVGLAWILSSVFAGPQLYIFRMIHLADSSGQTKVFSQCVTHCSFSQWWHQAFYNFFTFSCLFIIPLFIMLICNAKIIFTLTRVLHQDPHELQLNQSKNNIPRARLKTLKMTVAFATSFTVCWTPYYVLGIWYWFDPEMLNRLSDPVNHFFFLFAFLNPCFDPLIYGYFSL
Chain of KiSS-1 receptor (Homo sapiens) (Q969F8 whole entry, looked up): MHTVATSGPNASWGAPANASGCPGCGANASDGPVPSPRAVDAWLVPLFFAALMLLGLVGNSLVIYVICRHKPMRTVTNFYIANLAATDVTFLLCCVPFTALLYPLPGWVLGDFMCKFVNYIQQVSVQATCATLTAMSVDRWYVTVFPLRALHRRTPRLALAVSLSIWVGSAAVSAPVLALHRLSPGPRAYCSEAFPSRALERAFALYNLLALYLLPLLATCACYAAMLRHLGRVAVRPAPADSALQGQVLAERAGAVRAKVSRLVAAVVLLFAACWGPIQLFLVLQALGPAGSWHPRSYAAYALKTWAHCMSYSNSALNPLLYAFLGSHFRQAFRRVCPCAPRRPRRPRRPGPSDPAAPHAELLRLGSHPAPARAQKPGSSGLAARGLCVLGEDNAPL
Chain of Beta-2 adrenergic receptor (Homo sapiens) (P07550 whole entry, looked up): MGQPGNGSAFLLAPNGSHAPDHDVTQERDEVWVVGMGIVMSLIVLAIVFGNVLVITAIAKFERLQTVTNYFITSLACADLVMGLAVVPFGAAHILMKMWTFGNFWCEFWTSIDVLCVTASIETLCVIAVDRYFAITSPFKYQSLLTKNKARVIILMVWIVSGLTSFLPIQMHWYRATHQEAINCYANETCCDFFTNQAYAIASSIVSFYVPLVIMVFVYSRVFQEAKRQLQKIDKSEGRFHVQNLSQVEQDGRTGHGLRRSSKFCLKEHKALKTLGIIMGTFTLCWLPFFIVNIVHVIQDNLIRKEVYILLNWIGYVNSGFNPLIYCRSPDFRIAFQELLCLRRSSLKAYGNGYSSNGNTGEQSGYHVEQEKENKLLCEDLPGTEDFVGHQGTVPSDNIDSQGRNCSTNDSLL

O=C(N/N=C/c1ccc([N+](=O)[O-])o1)c1ccc(O)cc1
inactive: Potency [1] | Potency [2] | Potency [3] | Potency [4] | Potency [5] | Potency [6] | Potency [7] | Potency [8] | Potency [9] | Potency [10] | Potency [11] | Potency [12] | Potency [13] | Potency [14] | Potency [15]

CC/C=C1/OC(=O)c2ccccc21
inactive: Potency [1] | Potency [2] | Potency [3] | Potency [4] | Potency [5] | Potency [7] | Potency [8] | Potency [16] | Potency [9] | Potency [10] | Potency [11] | Potency [12] | Potency [17] | Potency [18] | Potency [13] | Potency [14] | Potency [15]

COc1ccc(-c2cc(=S)ss2)cc1
inactive: Potency [1] | Potency [2] | Potency [3] | Potency [4] | Potency [5] | Potency [6] | Potency [7] | Potency [8] | Potency [10] | Potency [11] | Potency [12] | Potency [17] | Potency [18] | Potency [13] | Potency [19] | Potency [14] | Potency [15]

CCN(Cc1cccc(S(=O)(=O)O)c1)c1ccc(C(=C2C=CC(=[N+](CC)Cc3cccc(S(=O)(=O)O)c3)C=C2)c2ccccc2S(=O)(=O)[O-])cc1
active: Potency [7] 20.5 µM
inactive: Potency [1] | Potency [2] | Potency [3] | Potency [4] | Potency [5] | Potency [16] | Potency [9] | Potency [10] | Potency [11] | Potency [12] | Potency [17] | Potency [18]

O=C(O)O
inactive: activity change [1] 1.69% [at 5.22 µM, active compounds read high] | activation [2] 0.0823% [at 6.97 µM] | activation [3] -0.66% [at 5.23 µM] | activation [4] -14.9% [at 5.99 µM] | activation [5] -6.42% [at 5.99 µM] | activity change, negative = cytotoxicity [6] -18.2% [at 5.99 µM] | activity change, negative = cytotoxicity [8] 11.6% [at 5.99 µM] | activation [16] -4.58% [at 5.99 µM] | activity, negative = inhibition [9] 11.9% [at 5.62 µM] | activation [10] -3.03% [at 7.02 µM] | activity, negative = inhibition [11] -13.8% [at 5.58 µM] | activation [17] 2.15% [at 8.39 µM] | activity change, negative = inhibition [18] -6.17% [at 8.39 µM] | activity change, negative = inhibition [15] 0.0808% [at 8.38 µM]

COC(=O)CCCCCCCC(=O)OC
inactive: Potency [1] | Potency [2] | Potency [3] | Potency [4] | Potency [5] | Potency [7] | Potency [8] | Potency [16] | Potency [9] | Potency [10] | Potency [11] | Potency [12] | Potency [17] | Potency [18] | Potency [13] | Potency [19] | Potency [14] | Potency [15]

[O-][n+]1ccccc1SSc1cccc[n+]1[O-]
inactive: activity change [1] 17.2% [at 11.8 µM, active compounds read high] | activation [2] 1.71% [at 15.8 µM] | activation [4] -14.9% [at 13.5 µM] | activation [5] -12.8% [at 13.6 µM] | activity change, negative = cytotoxicity [8] 8.83% [at 13.5 µM] | activation [12] 14.1% [at 15.8 µM] | activation [17] -1.24% [at 19 µM] | activity change, negative = inhibition [13] 11.4% [at 19 µM] | activation [19] 17.9% [at 19 µM] | activity change, negative = inhibition [15] -21.1% [at 18.9 µM]
active: Potency [3] 4.65 µM | Potency [7] 0.547 µM | Potency [10] 9.28 µM

COC(=O)C1=C(C)NC(C)=C(C(=O)OCCCN2CCC(c3ccccc3)(c3ccccc3)CC2)C1c1cccc([N+](=O)[O-])c1 (configuration not stated)
inactive: Potency [1] | Potency [2] | Potency [3] | Potency [4] | Potency [5] | Potency [6] | Potency [7] | Potency [8] | Potency [9] | Potency [10] | Potency [11] | Potency [12] | Potency [13] | Potency [14] | Potency [15]

CCc1ccc(C)cc1
inactive: Potency [1] | Potency [2] | Potency [3] | Potency [4] | Potency [5] | Potency [6] | Potency [7] | Potency [16] | Potency [9] | Potency [10] | Potency [11] | Potency [12] | Potency [17] | Potency [18] | Potency [13] | Potency [14] | Potency [15]

COc1ccc(OC(F)(F)F)cc1CN[C@H]1CCCN[C@H]1c1ccccc1
inactive: Potency [1] | Potency [2] | Potency [3] | Potency [4] | Potency [5] | Potency [6] | Potency [8] | Potency [16] | Potency [9] | Potency [11] | Potency [12] | Potency [13] | Potency [19]

CN1CCC[C@@H]1CCO[C@](C)(c1ccccc1)c1ccc(Cl)cc1
inactive: Potency [1] | Potency [2] | Potency [3] | Potency [4] | Potency [5] | Potency [6] | Potency [7] | Potency [8] | Potency [14]

CCCCCSCCCCC
inactive: Potency [1] | Potency [2] | Potency [3] | Potency [4] | Potency [5] | Potency [6] | Potency [7] | Potency [8] | Potency [9] | Potency [10] | Potency [12] | Potency [17] | Potency [18] | Potency [13] | Potency [19] | Potency [14] | Potency [15]

CCCCc1ccc2nc(NC(=O)OC)[nH]c2c1
inactive: Potency [1] | Potency [2] | Potency [3] | Potency [4] | Potency [5] | Potency [9] | Potency [10] | Potency [11] | Potency [12] | Potency [18] | Potency [13] | Potency [19] | Potency [14] | Potency [15]

O=C1Nc2ccc([N+](=O)[O-])cc2C1=O
inactive: Potency [1] | Potency [2] | Potency [3] | Potency [4] | Potency [5] | Potency [6] | Potency [7] | Potency [8] | Potency [16] | Potency [10] | Potency [11] | Potency [12] | Potency [17] | Potency [18] | Potency [14]
